# Bioassay records: PubChem BioAssay, National Center for Advancing Translational Sciences (NCATS)
# Sfp inh – inhibitors of Bacillus subtilis Sfp phosphopantetheinyl transferase; Q9F4F7; Biochemical Sfp PPTase activity, qHTS; Potency, µM, for the others: largest response in the series, negative = inhibition, usual class: inhibitors; actives 3.5% (n = 310,000);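 also: the enzyme is Sfp with the accession as filed and its product quenches rhodamine fluorescence; 0% = enzyme reaction without inhibitor and -100% = no enzyme wells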
#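 Buffer: 50 mM Hepes-Na pH 7.6, 10 mM MgCl2, 0.01% Nonidet P-40, 0.01% BSA. Enzyme 15 nM, pre-exposed to compound 15 min; substrates then added and fluorescence change tracked over 30 min.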
# RORgamma inh – blocks mouse ROR gamma transcriptional activity; actives 5.4% (n = 310,000); Potency, µM (top dose mostly 53.6 µM), inactives show top-dose activity change, negative = inhibition, actives largely listed as inhibitors; P51450; Drosophila S2 Gal4-RORgamma UAS-luciferase reporter, 20 h; also: nearly all actives have a fitted effect of over 60% in size
#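 Stable Schneider cell line, Gal4 DNA-binding domain fused to ROR gamma, UAS-luciferase. Cmpd 1 hr RT → CuSO4 700 uM final → 20 hr RT → luciferase reagent 10 min → luminescence.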
# PLK1 PBD block – blocks phosphopeptide binding to human PLK1 polo-box domain; P53350; Plk1 PBD binding of FITC phosphopeptide, fluorescence polarization; Potency, µM, for the others: max response, negative = inhibition, hits mostly inhibitors; actives 2.8% (n = 360,000); also: series mostly up to about 57 µM; nearly all actives have a fitted effect of over 65% in size
# ALDH1A1 inh – inhibitors of human aldehyde dehydrogenase 1A1 | P00352 | Purified ALDH1A1, NADH fluorescence, propionaldehyde substrate | Potency, µM (titrated, usually from 75.3 µM), inactives show at the highest dose activity, negative = inhibition, actives largely listed as inhibitors | actives 7.3% (n = 220,000); active = well fitted inhibition curve with a large enough effect, not every such curve was filed as active; inconclusive = small, poorly fitted or top-dose-only effect, or another doubt; inactive = no such curve, though single readings can be large or run the other way;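 also: plate controls were no enzyme wells and a reference inhibitor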
# Target sequence (P00352 whole entry, looked up): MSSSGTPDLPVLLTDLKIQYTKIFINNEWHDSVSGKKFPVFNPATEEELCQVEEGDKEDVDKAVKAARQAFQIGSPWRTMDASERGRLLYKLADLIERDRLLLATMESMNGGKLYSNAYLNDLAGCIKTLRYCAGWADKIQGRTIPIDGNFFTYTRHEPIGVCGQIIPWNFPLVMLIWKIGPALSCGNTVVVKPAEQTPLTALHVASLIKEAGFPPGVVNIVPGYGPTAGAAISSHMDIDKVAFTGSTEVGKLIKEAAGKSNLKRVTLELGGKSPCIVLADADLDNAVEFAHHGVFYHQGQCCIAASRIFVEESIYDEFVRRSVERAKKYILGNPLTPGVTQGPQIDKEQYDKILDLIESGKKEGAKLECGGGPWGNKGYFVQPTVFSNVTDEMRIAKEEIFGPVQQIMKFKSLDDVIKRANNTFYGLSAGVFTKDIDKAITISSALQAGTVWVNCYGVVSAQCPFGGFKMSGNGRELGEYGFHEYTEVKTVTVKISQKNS
# Gal4-VP16 FLuc – inhibits Gal4-VP16 luciferase reporter, ROR gamma counter-screen; Drosophila S2 Gal4-VP16 UAS-luciferase, luminescence, 20 h; Potency, µM (doses to about 53.6 µM), for the others: top-dose activity, negative = inhibition, most hits filed as inhibitors; actives 3.5% (n = 310,000);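 also: Gal4-VP16 expression switched on by copper sulfate through the metallothionein promoter; nearly all actives have a fitted effect of over 50% in size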
# * marks the source's active call; other numbers are inactive results; ? = inconclusive; . = not tested or not shown; [ ] = remark or other dose. The list is not random: actives were taken first. Their share in the collection is about 12%. Unless noted, calls follow the shape of the dose curve; as a rule, active = well fitted curve in the direction sought with a large enough effect; inconclusive = small, poorly fitted or top-dose-only effect, or another doubt; inactive = no such curve, though single readings can be large; an effect the other way counts as inactive or inconclusive. Unless noted, % is scaled to controls: 0 for no effect and ±100 for the full control effect; potency is read from the fitted curve at half-maximal effect.
SMILES,Sfp inh,RORgamma inh,PLK1 PBD block,ALDH1A1 inh,Gal4-VP16 FLuc
Cc1c(Br)c(-c2n[nH]c(=S)n2Cc2ccco2)nn1C,-13%,22µM*,-4%,?,-3%
COc1ccc(NS(=O)(=O)c2ccc3oc4ccccc4c3c2)cn1,56µM*,-34%,-6%,8.9µM*,?
COC(=O)c1sc(-c2ccc(C(C)(C)C)cc2)cc1NC(=O)c1ccccc1C(=O)O,-2%,45%,21µM*,.,-7%
Cc1ccc2cc(C(c3nnnn3Cc3ccccc3)N3CCc4ccccc43)c(=O)[nH]c2c1C (stereo not given),50µM*,11%,-14%,?,5%
O=C(CSc1nnc(CN2CCOCC2)n1-c1ccccc1)Nc1ccc(Cl)cc1,5%,14%,0%,22µM*,-5%
CN(C)c1ccc(/C=[N+](\[O-])C(C)(C)/C=N/O)cc1,3%,9%,-10%,22µM*,-7%
C[C@@H]1C(=O)N(S(=O)(=O)c2ccc([N+](=O)[O-])cc2)[C@H]1c1ccc(F)cc1,22%,0%,.,.,-2%
Cn1c(C(C#N)C(=O)c2sc3ccccc3c2Cl)nc2ccccc21 (stereo not given),8%,1.8µM*,-2%,?,4.5µM*
Cn1ccnc1SCC(=O)c1ccc(O)cc1,-19%,11%,-11%,?,29%
COc1ccccc1N1CCN(C(CNS(C)(=O)=O)c2cccnc2)CC1 (stereo not given),14%,3%,-15%,10µM*,-2%
C[C@@H]1CN([C@@H](C)CO)C(=O)c2cc(Br)cnc2O[C@H]1CN(C)Cc1ccccc1C(=O)O,.,.,-16%,.,.
Cc1cccc(OCc2ccccc2)n1,.,.,7%,.,.
CSc1nc2ccc(NS(=O)(=O)c3ccc(Cl)s3)cc2s1,1%,-3%,-16%,40µM*,-2%
O=C(CSc1nnc(-c2ccc(F)cc2)o1)Nc1ccc(S(=O)(=O)N2CCCC2)cc1,-9%,4%,0%,16µM*,-7%
O=S(=O)(Nc1ccc(S(=O)(=O)Nc2ncccn2)cc1)c1ccccc1,1%,-4%,0%,.,-5%
COc1cccc(-c2cc(C(=O)N3CC4(C)CC3CC(C)(C)C4)no2)c1 (stereo not given),-17%,6%,-5%,13µM*,-16%
COc1ccccc1-c1cnc2c(c1)C(=O)N([C@@H](C)CO)C[C@@H](C)[C@H](CN(C)C(=O)c1cccnc1)O2,.,.,-14%,.,.
CC(O)CNCCOc1ccccc1-c1ccccc1 (stereo not given),71µM*,11%,1%,11µM*,-19%
COc1ccc(-c2nc3ccccc3n2Cc2ccccc2)cc1,?,4µM*,-2%,?,?
COc1ccc(NC(=O)CC2C(=O)N(C)C(=S)N2CCc2ccc(F)cc2)cc1 (stereo not given),11%,?,-7%,.,0%
Cn1cc(CNCc2ccc(OC(F)(F)F)cc2)c(-c2ccc3c(c2)OCCO3)n1,-7%,10µM*,-3%,?,3.5µM*
CCc1nnc(NC(=O)C2Cc3ccccc3CN2S(=O)(=O)c2cccs2)s1 (stereo not given),-19%,-19%[0.365 µM],-21%,-15%,.
O=C(CNC(=O)C12CC3CC(CC(C3)C1)C2)Nc1ncccc1O,.,.,-8%,.,.
CCN(CC)C(=O)c1sc(NC(=O)c2ccoc2C)c(C(=O)OC)c1C,32µM*,-1%,21µM*,22µM*,-4%
Cc1cc(=O)[nH]c(-n2nc(C)cc2C)n1,-94%,1.6µM*,-7%,10%,3.2µM*
SMILES,Sfp inh,RORgamma inh,PLK1 PBD block,ALDH1A1 inh,Gal4-VP16 FLuc
O=Cc1ccc(-c2nc3ccccc3s2)o1,2%,4.5µM*,-2%,?,7.9µM*
CC(=O)Nc1ccc(C(=O)N/N=C/C2CC3C=CC2C3)cc1 (stereo not given),14%,4%,0%,1%,-7%
NCCSc1nc2ccccc2s1,.,.,.,-5%[13.5 µM],.
COc1ccc(NC(=O)N/C=C/c2ccco2)cc1,50µM*,30%,?,28µM*,2%
Oc1ccc(F)c2cccnc12,5%,2.8µM*,5.3µM*,17%,4.5µM*
Cc1cc(S(=O)(=O)N2CCCC2)ccc1OCC(=O)N1CCC(C(N)=O)CC1,9%,10%,-4%,?,0%
O=C(N[C@@H](Cc1ccccc1)C(=O)OCc1ccccc1)c1nc[nH]c1C(=O)N1CCN(c2ccccc2)CC1,1%,10µM*,-18%,.,?
